Measurements: the supplement of paper PMC11732987, “Enantioselective OTUD7B fragment discovery through chemoproteomics screening and high-throughput optimisation” (Communications Chemistry, 2025)

Key:
Experiment in all cases: log2 ratio of Biotin-Ahx-Ub-VS probe labelling (fragment/DMSO); higher = less target engagement (more negative = stronger competition), active = hit call of the paper (q ≤ 0.05, log2 ratio ≤ -1)
Conditions in all cases: compound concentration: 200 uM; treatment time: 3 h
[1] = biological target: USP34 (UniProt Q70CQ2)
Chain of USP34 (Q70CQ2 whole entry, the tested form may be a part): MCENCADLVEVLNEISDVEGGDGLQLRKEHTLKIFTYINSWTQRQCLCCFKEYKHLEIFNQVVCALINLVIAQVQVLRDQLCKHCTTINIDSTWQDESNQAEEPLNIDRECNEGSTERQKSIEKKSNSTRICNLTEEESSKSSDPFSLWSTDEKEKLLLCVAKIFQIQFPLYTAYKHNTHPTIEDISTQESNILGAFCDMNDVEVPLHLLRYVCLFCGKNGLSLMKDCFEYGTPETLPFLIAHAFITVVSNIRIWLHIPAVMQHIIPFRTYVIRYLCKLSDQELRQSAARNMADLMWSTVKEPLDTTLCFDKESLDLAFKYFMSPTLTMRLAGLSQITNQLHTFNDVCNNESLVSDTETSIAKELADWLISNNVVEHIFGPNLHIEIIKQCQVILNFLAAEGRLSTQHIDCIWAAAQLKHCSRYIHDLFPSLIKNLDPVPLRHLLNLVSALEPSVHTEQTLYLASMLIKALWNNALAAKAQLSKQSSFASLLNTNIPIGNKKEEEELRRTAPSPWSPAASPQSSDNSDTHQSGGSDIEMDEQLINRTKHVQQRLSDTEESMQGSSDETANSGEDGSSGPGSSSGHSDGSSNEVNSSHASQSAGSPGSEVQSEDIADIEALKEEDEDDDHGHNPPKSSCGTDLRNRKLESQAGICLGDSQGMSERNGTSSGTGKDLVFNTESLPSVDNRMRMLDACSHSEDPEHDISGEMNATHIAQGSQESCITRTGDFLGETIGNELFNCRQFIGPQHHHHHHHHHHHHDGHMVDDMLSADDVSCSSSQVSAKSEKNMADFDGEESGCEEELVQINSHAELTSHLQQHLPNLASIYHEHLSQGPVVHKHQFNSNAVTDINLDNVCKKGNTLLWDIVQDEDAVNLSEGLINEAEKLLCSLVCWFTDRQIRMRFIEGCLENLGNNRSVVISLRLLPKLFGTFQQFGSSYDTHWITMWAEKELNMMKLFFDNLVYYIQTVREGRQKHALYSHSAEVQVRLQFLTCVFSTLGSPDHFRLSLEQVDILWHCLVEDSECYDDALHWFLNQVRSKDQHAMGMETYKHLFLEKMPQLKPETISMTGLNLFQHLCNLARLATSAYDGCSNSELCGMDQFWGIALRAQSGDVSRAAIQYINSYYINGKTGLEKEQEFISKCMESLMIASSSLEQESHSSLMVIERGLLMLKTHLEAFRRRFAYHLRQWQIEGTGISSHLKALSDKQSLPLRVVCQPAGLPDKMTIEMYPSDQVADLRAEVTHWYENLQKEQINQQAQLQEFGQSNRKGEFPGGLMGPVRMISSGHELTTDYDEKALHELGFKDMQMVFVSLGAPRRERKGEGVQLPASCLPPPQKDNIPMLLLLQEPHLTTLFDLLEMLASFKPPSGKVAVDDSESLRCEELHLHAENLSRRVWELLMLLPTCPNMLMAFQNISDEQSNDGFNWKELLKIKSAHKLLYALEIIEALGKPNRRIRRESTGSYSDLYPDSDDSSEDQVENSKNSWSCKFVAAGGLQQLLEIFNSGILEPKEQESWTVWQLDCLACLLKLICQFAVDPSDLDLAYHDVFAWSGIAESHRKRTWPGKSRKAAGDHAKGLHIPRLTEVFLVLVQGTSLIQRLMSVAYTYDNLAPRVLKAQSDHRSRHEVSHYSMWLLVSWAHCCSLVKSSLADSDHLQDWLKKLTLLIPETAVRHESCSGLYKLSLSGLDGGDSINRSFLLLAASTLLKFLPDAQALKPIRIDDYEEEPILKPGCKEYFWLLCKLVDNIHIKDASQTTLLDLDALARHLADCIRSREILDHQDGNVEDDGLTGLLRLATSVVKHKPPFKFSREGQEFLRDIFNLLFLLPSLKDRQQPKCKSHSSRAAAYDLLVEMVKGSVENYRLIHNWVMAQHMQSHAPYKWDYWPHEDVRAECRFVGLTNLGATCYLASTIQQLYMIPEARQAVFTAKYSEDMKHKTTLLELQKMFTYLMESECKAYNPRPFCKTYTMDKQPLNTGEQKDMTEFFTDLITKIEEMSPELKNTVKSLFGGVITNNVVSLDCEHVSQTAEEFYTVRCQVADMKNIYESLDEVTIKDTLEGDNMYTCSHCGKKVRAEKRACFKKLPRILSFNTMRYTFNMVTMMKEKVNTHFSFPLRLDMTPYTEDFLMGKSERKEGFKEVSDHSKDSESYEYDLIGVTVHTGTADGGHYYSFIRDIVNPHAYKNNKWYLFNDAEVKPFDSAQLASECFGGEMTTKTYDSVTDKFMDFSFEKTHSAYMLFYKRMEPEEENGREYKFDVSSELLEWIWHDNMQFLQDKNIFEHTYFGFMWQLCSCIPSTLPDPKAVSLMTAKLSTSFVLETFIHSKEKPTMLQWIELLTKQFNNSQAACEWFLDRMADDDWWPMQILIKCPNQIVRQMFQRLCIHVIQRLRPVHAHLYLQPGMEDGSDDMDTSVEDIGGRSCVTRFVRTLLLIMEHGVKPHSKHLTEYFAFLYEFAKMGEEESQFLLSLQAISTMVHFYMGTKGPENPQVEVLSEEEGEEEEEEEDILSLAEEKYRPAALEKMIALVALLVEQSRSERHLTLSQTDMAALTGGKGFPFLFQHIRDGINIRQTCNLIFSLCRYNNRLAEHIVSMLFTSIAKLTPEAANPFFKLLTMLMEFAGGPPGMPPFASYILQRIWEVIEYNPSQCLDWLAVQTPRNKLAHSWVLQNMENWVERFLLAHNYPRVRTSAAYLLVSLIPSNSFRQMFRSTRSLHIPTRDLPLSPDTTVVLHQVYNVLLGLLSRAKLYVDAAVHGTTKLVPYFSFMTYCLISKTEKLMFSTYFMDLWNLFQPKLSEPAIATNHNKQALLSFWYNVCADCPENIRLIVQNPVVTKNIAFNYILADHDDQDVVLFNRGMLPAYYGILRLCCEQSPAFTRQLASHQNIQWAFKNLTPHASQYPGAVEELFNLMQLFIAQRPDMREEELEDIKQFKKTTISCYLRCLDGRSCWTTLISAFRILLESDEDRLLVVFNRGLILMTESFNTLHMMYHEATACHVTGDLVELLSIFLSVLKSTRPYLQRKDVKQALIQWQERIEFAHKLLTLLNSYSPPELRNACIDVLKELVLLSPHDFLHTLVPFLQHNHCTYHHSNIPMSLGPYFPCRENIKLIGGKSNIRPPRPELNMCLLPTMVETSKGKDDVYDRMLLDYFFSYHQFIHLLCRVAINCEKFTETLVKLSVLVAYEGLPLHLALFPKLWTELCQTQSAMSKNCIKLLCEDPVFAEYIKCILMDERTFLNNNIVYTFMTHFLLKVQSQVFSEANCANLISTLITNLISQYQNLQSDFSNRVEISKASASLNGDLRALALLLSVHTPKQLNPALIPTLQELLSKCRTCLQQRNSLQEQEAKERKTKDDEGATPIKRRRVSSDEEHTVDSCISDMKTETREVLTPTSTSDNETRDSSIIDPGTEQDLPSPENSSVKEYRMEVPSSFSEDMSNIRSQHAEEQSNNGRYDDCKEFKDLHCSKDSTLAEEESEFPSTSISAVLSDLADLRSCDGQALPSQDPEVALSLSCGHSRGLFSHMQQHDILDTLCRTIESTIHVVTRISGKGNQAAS
Outline: (§1)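 Labelled DUBs from HEK293T lysate were NeutrAvidin-enriched, digested with LysC and trypsin, and run by diaPASEF LC-MS/MS. Before that, each 495 µg sample in Tris/CHAPS/IGEPAL buffer with protease inhibitors was treated in triplicate with fragment at 200 µM or vehicle for 3 h, then with Biotin-Ahx-Ub-VS at 0.5 µM final for 1 h. Values are average log2 ratios of fragment over vehicle by unpaired t-test, based on global-median-normalised Spectronaut label-free quantities from proteins with ≥2 unique peptides.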

[2] = biological target: T1, USP36 (UniProt Q9P275)
T1 sequence (whole entry): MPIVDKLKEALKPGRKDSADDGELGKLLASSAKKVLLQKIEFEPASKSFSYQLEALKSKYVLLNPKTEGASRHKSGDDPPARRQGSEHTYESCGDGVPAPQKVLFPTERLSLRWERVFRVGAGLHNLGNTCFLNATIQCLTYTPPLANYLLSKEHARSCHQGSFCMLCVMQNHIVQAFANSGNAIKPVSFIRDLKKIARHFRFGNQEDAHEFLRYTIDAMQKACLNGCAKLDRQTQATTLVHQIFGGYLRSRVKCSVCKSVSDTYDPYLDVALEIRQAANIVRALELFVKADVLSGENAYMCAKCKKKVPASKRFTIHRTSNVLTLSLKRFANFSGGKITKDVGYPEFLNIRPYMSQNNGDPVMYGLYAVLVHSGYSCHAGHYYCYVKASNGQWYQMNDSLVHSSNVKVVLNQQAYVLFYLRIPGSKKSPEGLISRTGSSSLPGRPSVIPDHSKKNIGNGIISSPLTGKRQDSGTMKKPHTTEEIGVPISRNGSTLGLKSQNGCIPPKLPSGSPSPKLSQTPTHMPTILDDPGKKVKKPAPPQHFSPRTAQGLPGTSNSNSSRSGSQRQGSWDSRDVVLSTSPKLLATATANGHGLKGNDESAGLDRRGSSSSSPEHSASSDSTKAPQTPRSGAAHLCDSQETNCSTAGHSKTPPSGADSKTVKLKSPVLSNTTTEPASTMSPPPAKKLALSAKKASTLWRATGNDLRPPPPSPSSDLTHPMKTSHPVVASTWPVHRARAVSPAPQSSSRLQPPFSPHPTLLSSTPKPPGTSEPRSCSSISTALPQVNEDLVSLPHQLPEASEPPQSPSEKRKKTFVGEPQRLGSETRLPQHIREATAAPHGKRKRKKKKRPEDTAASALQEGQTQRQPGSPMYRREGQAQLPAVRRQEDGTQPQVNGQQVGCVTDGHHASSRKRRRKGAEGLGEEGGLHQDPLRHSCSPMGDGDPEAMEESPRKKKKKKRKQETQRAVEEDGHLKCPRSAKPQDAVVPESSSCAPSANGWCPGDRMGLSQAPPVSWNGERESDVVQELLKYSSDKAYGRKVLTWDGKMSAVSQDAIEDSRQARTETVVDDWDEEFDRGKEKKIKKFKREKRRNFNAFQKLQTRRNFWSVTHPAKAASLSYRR
Outline: as §1

[3] = biological target: T2, USP38 (UniProt Q8NB14)
T2 sequence (whole entry): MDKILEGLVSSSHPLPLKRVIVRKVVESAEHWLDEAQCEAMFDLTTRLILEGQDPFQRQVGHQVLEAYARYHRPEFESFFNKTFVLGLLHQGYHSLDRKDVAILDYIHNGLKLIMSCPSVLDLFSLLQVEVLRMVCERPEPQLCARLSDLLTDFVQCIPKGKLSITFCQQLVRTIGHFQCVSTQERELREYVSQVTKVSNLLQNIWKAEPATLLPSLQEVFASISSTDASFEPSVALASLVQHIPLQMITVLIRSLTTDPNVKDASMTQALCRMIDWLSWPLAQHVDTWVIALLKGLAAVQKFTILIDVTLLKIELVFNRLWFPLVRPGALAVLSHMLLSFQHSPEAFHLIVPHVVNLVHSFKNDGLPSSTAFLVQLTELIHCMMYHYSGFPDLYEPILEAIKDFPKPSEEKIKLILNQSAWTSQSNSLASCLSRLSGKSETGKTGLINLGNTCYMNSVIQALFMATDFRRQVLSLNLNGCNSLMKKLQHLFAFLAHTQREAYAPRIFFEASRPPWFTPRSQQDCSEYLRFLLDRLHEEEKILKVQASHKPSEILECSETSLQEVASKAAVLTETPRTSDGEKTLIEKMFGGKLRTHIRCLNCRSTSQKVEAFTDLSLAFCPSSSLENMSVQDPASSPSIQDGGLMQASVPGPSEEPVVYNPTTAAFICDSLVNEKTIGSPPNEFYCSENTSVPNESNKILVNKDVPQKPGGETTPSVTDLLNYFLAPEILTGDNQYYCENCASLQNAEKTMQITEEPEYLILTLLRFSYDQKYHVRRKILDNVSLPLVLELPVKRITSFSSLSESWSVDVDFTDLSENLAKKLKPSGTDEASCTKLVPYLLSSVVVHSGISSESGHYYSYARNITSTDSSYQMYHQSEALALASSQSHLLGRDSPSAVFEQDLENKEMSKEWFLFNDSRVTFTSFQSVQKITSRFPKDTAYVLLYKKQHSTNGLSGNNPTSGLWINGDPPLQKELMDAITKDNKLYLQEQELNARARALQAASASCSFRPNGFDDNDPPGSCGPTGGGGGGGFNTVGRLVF
Outline: as §1

[4] = biological target: T3, USP39 (UniProt Q53GS9)
T3 sequence (whole entry): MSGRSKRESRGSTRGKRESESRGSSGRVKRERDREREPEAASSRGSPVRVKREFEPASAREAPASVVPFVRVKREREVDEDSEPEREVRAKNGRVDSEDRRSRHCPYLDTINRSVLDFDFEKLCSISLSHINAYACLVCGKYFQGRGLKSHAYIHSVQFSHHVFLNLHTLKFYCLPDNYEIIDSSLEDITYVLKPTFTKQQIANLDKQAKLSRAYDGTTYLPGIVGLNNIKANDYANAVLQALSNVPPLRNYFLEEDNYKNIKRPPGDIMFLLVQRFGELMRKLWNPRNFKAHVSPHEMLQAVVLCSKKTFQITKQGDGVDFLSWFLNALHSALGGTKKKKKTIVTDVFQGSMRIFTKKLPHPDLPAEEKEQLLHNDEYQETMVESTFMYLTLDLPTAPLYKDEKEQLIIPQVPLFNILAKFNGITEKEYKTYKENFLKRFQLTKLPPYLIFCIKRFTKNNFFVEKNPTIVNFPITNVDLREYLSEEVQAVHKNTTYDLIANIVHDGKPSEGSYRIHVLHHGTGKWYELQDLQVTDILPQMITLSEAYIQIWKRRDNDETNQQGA
Outline: as §1

[5] = biological target: T4, USP4 (UniProt Q13107)
T4 sequence (whole entry): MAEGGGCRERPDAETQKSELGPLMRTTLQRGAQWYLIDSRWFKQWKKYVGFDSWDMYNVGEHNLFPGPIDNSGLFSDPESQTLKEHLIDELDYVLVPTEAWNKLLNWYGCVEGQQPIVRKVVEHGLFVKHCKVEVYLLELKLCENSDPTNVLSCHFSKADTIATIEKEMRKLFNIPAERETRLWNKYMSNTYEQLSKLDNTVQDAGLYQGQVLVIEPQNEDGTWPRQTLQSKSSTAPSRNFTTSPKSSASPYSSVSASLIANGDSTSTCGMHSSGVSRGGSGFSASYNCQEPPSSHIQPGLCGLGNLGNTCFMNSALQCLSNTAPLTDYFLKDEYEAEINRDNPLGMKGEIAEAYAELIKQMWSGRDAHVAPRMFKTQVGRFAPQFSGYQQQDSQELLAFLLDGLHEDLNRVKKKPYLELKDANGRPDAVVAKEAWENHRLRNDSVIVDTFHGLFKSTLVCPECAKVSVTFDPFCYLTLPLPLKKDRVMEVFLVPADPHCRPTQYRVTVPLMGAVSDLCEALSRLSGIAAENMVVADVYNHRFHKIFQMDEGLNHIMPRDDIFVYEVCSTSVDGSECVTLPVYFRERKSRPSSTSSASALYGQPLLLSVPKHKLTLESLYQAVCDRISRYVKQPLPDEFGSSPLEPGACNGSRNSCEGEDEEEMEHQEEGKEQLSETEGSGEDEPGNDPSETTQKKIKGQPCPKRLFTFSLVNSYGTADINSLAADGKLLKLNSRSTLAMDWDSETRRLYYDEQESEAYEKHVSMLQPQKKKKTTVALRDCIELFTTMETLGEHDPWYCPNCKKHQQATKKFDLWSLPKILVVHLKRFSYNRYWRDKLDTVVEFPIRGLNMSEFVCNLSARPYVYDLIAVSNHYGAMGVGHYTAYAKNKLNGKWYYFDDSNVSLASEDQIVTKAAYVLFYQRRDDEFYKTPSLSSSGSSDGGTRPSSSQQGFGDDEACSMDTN
Outline: as §1

Measured: log2 ratio of Biotin-Ahx-Ub-VS probe labelling

O=C(CCl)NC1CCN(C(=O)C2CCCCC2)CC1
inactive: [1] 0.0203 | [2] -0.0678 | [3] 0.166 | [4] 0.187 | [5] -0.0463
